TDP1 cell noCPT = qHTS for Inhibitors of human tyrosyl-DNA phosphodiesterase 1 (TDP1): qHTS in cells in absence of CPT; DT40 Tdp1-/- hTDP1 cells, no CPT, ATP luminescence, 48 h; Potency, µM (series often up to 46.2 µM), actives largely listed as inhibitors; 420,000 tested, 15% active; AID 686978, 2013; also: nearly all actives have a fitted effect of over 55% in size
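Readout: luminescence from CellTiter-Glo after 30 min in the dark at RT. Cells: DT40 Tdp1-/- with stable hTDP1, 400/well. Exposure: compounds alone, ≥48 hr, 37 °C.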
HT1080 IDH1KD tx = HT-1080 IDH1 knockdown cell toxicity (counter line) | Potency, µM (series often up to 46.1 µM), actives largely listed as cytotoxic | HT-1080 IDH1 knockdown viability, ATP luminescence, 48 h | AID 686971 | 360,000 tested, 2% active
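IDH1KD HT-1080 cells, 750/well, RPMI + 5% FBS; compound pinned after 2 h settling; 48 h, 37 °C; CellTiter-Glo luminescence; % activity normalised to DMSO and no-cell wells; curves fitted, classed by r2 and efficacy.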
TDP1 cell CPT = DT40-hTDP1 cell growth loss with CPT. 420,000 tested, 12% active. Potency, µM (titrated, usually from 46.2 µM), usual class: inhibitors. chicken DT40 Tdp1-/-;hTDP1 cells + 20 nM CPT, ATP luminescence, 48 h; also: nearly all actives have a fitted effect of over 55% in size
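Chicken DT40 Tdp1-/- cells complemented with human TDP1, 400 cells/well, exposed to compounds plus 20 nM camptothecin for at least 48 h at 37 C; viability read as ATP content by CellTiter-Glo luminescence.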
HT1080NT lethal = kills 2HG-producing HT-1080-NT fibrosarcoma cells | 360,000 tested, 1.6% active | AID 686970 | HT-1080-NT fibrosarcoma viability, CellTiter-Glo ATP luminescence, 48 h | Potency, µM (titrated, usually from 46.1 µM), most hits filed as cytotoxic;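 also: NT is the 2HG producing partner of a matched IDH1 knockdown line; nearly all actives have a fitted effect of over 55% in size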
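Viability by CellTiter-Glo luminescence after 48 h compound exposure at 37C of HT-1080-NT cells (750/well, RPMI, 5% FBS). % activity scaled between DMSO wells and medium-only wells, then curve-fitted and categorized by curve class.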
IL-1B inflam inh = inhibitors of inflammasome signaling (IL-1 beta secretion); 360,000 tested, 4.7% active; activity change, % at 57.5 µM; THP-1 LPS/ATP IL-1B secretion, AlphaLISA, 16 h; active compounds read low; in the data active = activity change below about -50%; inconclusive = mostly about -30% to -49%
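Secreted IL-1B measured by AlphaLISA bead assay after 16 h compound exposure of THP-1 cells; compounds (final up to 57.5 uM) added 1 h before LPS (250 ng/mL) and ATP (1.25 mM) stimulation; lower signal means less secretion.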
Of the large screens only hits and unclear results are named; the others gave an inactive call. The list is not random: actives were taken first. Their share in the collection is about 19%. Unless noted, calls follow the shape of the dose curve; as a rule, active = well fitted curve in the direction sought with a large enough effect; inconclusive = small, poorly fitted or top-dose-only effect, or another doubt; inactive = no such curve, though single readings can be large; an effect the other way counts as inactive or inconclusive.

CSc1ccc(OC2(C)CCN(Cc3ccccc3)C2)cc1 (stereo unspecified)	TDP1 cell noCPT inconclusive, TDP1 cell CPT inconclusive, HT1080NT lethal inconclusive
CCNc1ccc(C(=O)OCC(=O)N2CCCC2)cc1[N+](=O)[O-]	TDP1 cell noCPT inconclusive, TDP1 cell CPT inconclusive
CCCCC(CC)C(=O)Nc1ncc([N+](=O)[O-])s1 (stereo unspecified)	TDP1 cell noCPT inconclusive, HT1080 IDH1KD tx 18.4µM, TDP1 cell CPT inconclusive, HT1080NT lethal inconclusive, IL-1B inflam inh -79.1
Brc1ccc(OCc2ccccc2)c(CNCC2CCCO2)c1 (stereo unspecified)	TDP1 cell noCPT 18µM, TDP1 cell CPT inconclusive
CS(=O)(=O)Nc1cccc(NC(=O)C2Cc3c(-c4ccccc4)ccnc3O2)c1 (stereo unspecified)	TDP1 cell noCPT 7.3µM, HT1080 IDH1KD tx inconclusive, TDP1 cell CPT 10µM, HT1080NT lethal 2.3µM
CC1CCN(S(=O)(=O)c2cccc(C(=O)N(Cc3ccccc3)c3ccccn3)c2)CC1	TDP1 cell noCPT inconclusive, TDP1 cell CPT inconclusive
COc1ccc(C=CC(=O)c2ccc3cc(OC)c(OC)cc3c2)cc1OC	TDP1 cell noCPT 5.8µM, HT1080 IDH1KD tx inconclusive, TDP1 cell CPT inconclusive, IL-1B inflam inh -98
Cc1ccccc1-c1nc(CS(=O)(=O)CC(=O)NCC(C)c2ccccc2)c(C)o1 (stereo unspecified)	TDP1 cell noCPT 16µM, TDP1 cell CPT inconclusive (no result: HT1080 IDH1KD tx, HT1080NT lethal, IL-1B inflam inh)
COc1ccc(/C=C2\CCCC3C2=NN(C(=O)CSc2ncn[nH]2)C3c2ccc(OC)cc2)cc1 (stereo unspecified)	TDP1 cell noCPT 23µM, HT1080 IDH1KD tx inconclusive, TDP1 cell CPT 18µM, HT1080NT lethal inconclusive, IL-1B inflam inh -85
NC(=S)N/N=C/c1ccc(/C=N/NC(N)=S)cc1	TDP1 cell CPT inconclusive
COc1ccc(CNC(=O)c2cc3c(s2)-c2c(C)cccc2OC3)cc1	none (no result: HT1080 IDH1KD tx, HT1080NT lethal, IL-1B inflam inh)
CCCCN(C(=O)c1ccc2c(c1)OCCO2)c1c(N)n(CC(C)C)c(=O)[nH]c1=O	none
CC1CCN(S(=O)(=O)N2CCCC(C(=O)NCc3ccc(F)cc3)C2)CC1 (stereo unspecified)	TDP1 cell noCPT inconclusive, TDP1 cell CPT inconclusive
Cc1ccc(C(=O)CSc2nnc3c4ccccc4nc(C(C)(C)C)n23)cc1	TDP1 cell noCPT 12µM, TDP1 cell CPT inconclusive
O=C(Nc1ccccc1)NC1CCCCC1	none
Cc1cc(C(=O)NCC2CCC3(CCN(Cc4ccc(F)cc4)CC3)O2)n(C)n1 (stereo unspecified)	TDP1 cell noCPT inconclusive (no result: HT1080 IDH1KD tx, HT1080NT lethal, IL-1B inflam inh)
COc1cccc(Nc2nc(C)nc3c2oc2ccccc23)c1	TDP1 cell noCPT 21µM, HT1080 IDH1KD tx inconclusive, TDP1 cell CPT inconclusive
C=C1C(=O)OC2C1CCC(C)=C1C(=O)C3OC3(C)C12 (stereo unspecified)	TDP1 cell noCPT 0.18µM, HT1080 IDH1KD tx 16µM, TDP1 cell CPT 0.058µM, HT1080NT lethal inconclusive, IL-1B inflam inh -104
CCCCCN(C(=O)CCC(=O)OCc1ccc(Cl)cc1Cl)c1c(N)n(CCCC)c(=O)[nH]c1=O	TDP1 cell noCPT inconclusive, TDP1 cell CPT inconclusive, IL-1B inflam inh -66
CN(CC(=O)Nc1cccc(F)c1)C(=O)c1ccccc1-n1cnnn1	none
CCOc1ccc(-n2c(CCc3ccccc3)n[nH]c2=S)cc1	TDP1 cell noCPT inconclusive, TDP1 cell CPT inconclusive
Cc1ccc(N(Cc2ccccc2)C(=O)c2cc(S(=O)(=O)N3CCOCC3)ccc2N2CCCC2)cc1	TDP1 cell noCPT 21µM, TDP1 cell CPT 21µM
CC(C)N(Cc1ccccc1)C(=O)COC(=O)C1CCN(c2ccc(C(F)(F)F)cn2)CC1	TDP1 cell noCPT 18µM, TDP1 cell CPT 16µM
O=[N+]([O-])c1cc(-c2nc(-c3ccccc3)no2)ccc1NC1CCCC1	none (no result: HT1080 IDH1KD tx, HT1080NT lethal, IL-1B inflam inh)
Cc1ccccc1COC(=O)c1ccc(-c2nnn(Cc3ccccc3F)n2)cc1	none (no result: HT1080 IDH1KD tx, HT1080NT lethal, IL-1B inflam inh)
COc1cccc(CN2CC(C(=O)NCCOc3cccnc3)CCC2=O)c1 (stereo unspecified)	none
C[C@@H]1C[C@H](O)c2cc(Cl)ccc2N1	none
Cc1cccc(N2C(=O)c3cccc4c(N(C)CCO)ccc(c34)C2=O)c1	TDP1 cell noCPT 18µM, TDP1 cell CPT inconclusive

Screening data deposited in PubChem BioAssay by National Center for Advancing Translational Sciences (NCATS).
